Source: PubChem BioAssay AID1159580 (chemical genetic matrix, 2015)
“And” between values parts separate entries of the source, which are not always exact repeats. Equal values may be shown once. Hit rate of the full screen: of about 5,500 compounds, about 2,000 (36%) were called active. Not shown: some 18% with an inconclusive outcome. Cut-off read from the data, not from the text of the source: active = normalized growth mostly below about 0.91 (no sharp cut-off); inconclusive = no clear call, values can overlap the other calls; inactive = mostly above about 0.92. The list shows a part of the results.

Experiment: chemical genetic growth profiling, strain panel (AID 1159580);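 note: tested at 20 µM; growth read once vehicle control cultures reached saturation at 30 °C; 1 = growth at the plate median or of vehicle wells; lower values mean less growth of the strain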
Settings: S. cerevisiae deletion strains, growth OD

Measured: normalized growth

CCOC(=O)C(Cc1ccc(O)cc1)NC(C)=O (stereo unspecified)
inactive: locus YAL013W, strain DEP1, hits give low values 0.99 | locus YAL021C, strain ccr4, hits give low values 1.01 | locus YAL026C, strain drs2, hits give low values 1.01 | locus YAL030W, strain snc1, hits give low values 1 | locus YBL061C, strain skt5, hits give low values 1.02 | locus YBR009C, strain hhf1, hits give low values 0.974 | locus YBR021W, strain FUR4, hits give low values 1.01 | locus YBR023C, strain chs3, hits give low values 1.01 | locus YBR171W, strain sec66, hits give low values 1.01 | locus YBR229C, strain ROT2, hits give low values 1.01 | locus YBR231C, strain swc5, hits give low values 1 | locus YBR279W, strain paf1, hits give low values 1 | locus YCL011C, strain gbp2, hits give low values 1 | locus YCL016C, strain dcc1, hits give low values 1 | locus YCL029C, strain bik1, hits give low values 0.999 | locus YCL069W, strain vba3, hits give low values 0.989 | locus YCR088W, strain abp1, hits give low values 1.01 | locus YDL005C, strain med2, hits give low values 1.02 | locus YDL035C, strain GPR1, hits give low values 1.02 | locus YDL040C, strain nat1, hits give low values 1.01 | locus YDL074C, strain BRE1, hits give low values 1.02 | locus YDL101C, strain DUN1, hits give low values 1.02 | locus YDL134C, strain PPH21, hits give low values 1 | locus YDL185W, strain tfp1, hits give low values 0.993 | locus YDL192W, strain arf1, hits give low values 0.996 | locus YDR001C, strain nth1, hits give low values 1.01 | locus YDR069C, strain doa4, hits give low values 0.998 | locus YDR101C, strain arx1, hits give low values 0.996 | locus YDR137W, strain rgp1, hits give low values 1.02 | locus YDR150W, strain NUM1, hits give low values 1.01 | locus YDR159W, strain sac3, hits give low values 0.985 | locus YDR162C, strain NBP2, hits give low values 1.02 | locus YDR195W, strain ref2 1.01 | locus YDR297W, strain sur2, hits give low values 1 | locus YDR318W, strain mcm21, hits give low values 1.01 | locus YDR334W, strain swr1, hits give low values 0.997 | locus YDR335W, strain msn5, hits give low values 1.01 | locus YDR388W, hits give low values 1.01 | locus YDR392W, strain spt3, hits give low values 1.03 | locus YDR502C, strain sam2, hits give low values 0.992 | locus YEL003W, strain gim4, hits give low values 1.01 | locus YEL037C, strain rad23, hits give low values 1 | locus YEL061C, strain CIN8 (second series), hits give low values 0.998 | locus YEL061C, strain CIN8, hits give low values 1.01 | locus YER015W, strain faa2, hits give low values 1 | locus YER016W, strain bim1, hits give low values 1.03 | locus YER110C, hits give low values 1.01 | locus YER111C, strain swi4, hits give low values 1.02 | locus YER155C, strain BEM2 (second series), hits give low values 1.04 | locus YER155C, strain BEM2, hits give low values 1 | locus YER167W, strain BCK2, hits give low values 1.02 | locus YFR010W, strain ubp6, hits give low values 0.987 | locus YGL078C, strain dbp3, hits give low values 0.993 | locus YGL086W, strain mad1, hits give low values 1 | locus YGL167C, strain pmr1, hits give low values 1.01 | locus YGL173C, strain kem1, hits give low values 1.01 | locus YGL227W, strain vid30, hits give low values 1 | locus YGL240W, strain doc1, hits give low values 1.03 | locus YGL248W, strain PDE1, hits give low values 1.01 | locus YGL253W, strain hxk2, hits give low values 1 | locus YGR078C, strain PAC10, hits give low values 1.02 | locus YGR135W, strain pre9, hits give low values 0.989 | locus YGR229C, strain SMI1, hits give low values 1.03 | locus YGR252W, strain gcn5, hits give low values 0.961 | locus YHR013C, strain ard1, hits give low values 1.03 | locus YHR027C, strain rpn1, hits give low values 1.01 | locus YHR030C, strain SLT2, hits give low values 1.02 and 0.974 | locus YHR079C, strain IRE1 (second series), hits give low values 1.01 | locus YHR079C, strain IRE1, hits give low values 0.984 | locus YHR094C, strain hxt1, hits give low values 1.01 | locus YHR129C, strain ARP1, hits give low values 1.01 | locus YHR142W, strain chs7, hits give low values 1.01 | locus YHR200W, strain rpn10, hits give low values 1.01 | locus YIL066C, strain RNR3, hits give low values 1.01 | locus YIL073C, strain SPO22, hits give low values 1 | locus YIL125W, strain kgd1, hits give low values 1 | locus YIR030C, strain dcg1, hits give low values 0.997 | locus YJL092W, strain hpr5, hits give low values 1 | locus YJL095W, strain BCK1 (second series), hits give low values 1.03 | locus YJL095W, strain BCK1, hits give low values 1.04 and 0.965 | locus YJL115W, strain asf1, hits give low values 0.999 | locus YJL129C, strain trk1, hits give low values 1.02 | locus YJL134W, strain LCB3, hits give low values 1.02 | locus YJL154C, strain vps35, hits give low values 1.01 | locus YJL164C, strain tpk1, hits give low values 1 | locus YJL166W, strain qcr8, hits give low values 0.995 | locus YJL168C, strain set2, hits give low values 1.01 | locus YJL187C, strain SWE1 (second series), hits give low values 1.02 | locus YJL187C, strain SWE1, hits give low values 1.01 | locus YJR043C, strain POL32, hits give low values 1.02 | locus YJR066W, strain TOR1, hits give low values 0.887
